Reference: the supplement of paper PMC4840960
± gives the standard deviation of the averaged measurements.

system: E18 rat cortical neuron-glia co-culture; test: fiber score / MBP score (myelination specific beyond OL differentiation) (ratio); higher = more myelination-specific MBP alignment; conditions: 5 µM; treatment time: 8 days (DIV5-DIV13)
Procedure, shortened: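 Primary E18 rat cortical co-cultures (papain-dissociated, 20,000 cells/well on poly-d-lysine/laminin 96-well plates) received library compounds at 1 or 5 µM in myelination medium from DIV5 to DIV13. Cells were fixed in 4 % paraformaldehyde and immunostained for MBP and Olig2 with DAPI, and four 10X fields per well in duplicate wells were analysed. The read-out is fiber score (continuous MBP fiber length per Olig2+ nucleus) divided by MBP score (thresholded MBP area × intensity per Olig2+ nucleus).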

Structure (SMILES) | fiber score / MBP score
c1ccc(-c2ccc(C(c3ccccc3)n3ccnc3)cc2)cc1 (centres undefined) [Bifonazole] | 1.22
OC[C@H]1O[C@@H](Oc2cc(O)cc(/C=C/c3ccc(O)cc3)c2)[C@H](O)[C@@H](O)[C@@H]1O [Polydatin] | 0.769
CN1[C@@H](CC(=O)c2ccccc2)CCC[C@H]1C[C@H](O)c1ccccc1 [Lobeline] | 0.451
CCOC(=O)[C@H](CCc1ccccc1)N[C@@H](C)C(=O)N1[C@H](C(=O)O)C[C@@H]2CCC[C@@H]21 [Ramipril] | 0.628 ± 0.47
NNC(=O)c1ccncc1 [Isoniazid] | 0.914
Cc1nc2ccccn2c(=O)c1CCN1CCC(C(=O)c2ccc(F)cc2)CC1 [Pirenperone] | 0.646
N=C(N)NC(=O)c1nc(Cl)c(N)nc1N [Amiloride] | 0.827
COc1ccc([C@@H]2Sc3ccccc3N(CCN(C)C)C(=O)[C@@H]2OC(C)=O)cc1 [Diltiazem] | 0.558
CCCC(=O)Nc1ccc(OCC(O)CNC(C)C)c(C(C)=O)c1 (centres undefined) [Acebutolol] | 0.796
CC(=O)Nc1nnc(S(N)(=O)=O)s1 [Acetazolamide] | 0.99
Clc1ccc2c(c1)CCc1cccnc1C2=C1CCNCC1 [Desloratadine] | 0.803
CCC(=O)O[C@@H]1CC(=O)O[C@H](C)C/C=C/C=C/[C@H](O)[C@H](C)C[C@H](CC=O)[C@H](O[C@@H]2O[C@H](C)[C@@H](O[C@H]3C[C@@](C)(O)[C@@H](OC(=O)CC)[C@H](C)O3)[C@H](N(C)C)[C@H]2O)[C@H]1OC [Midecamycin] | 1.13
O=S(=O)(O)CCS [Mesna] | 0.877
C[C@]12CCC(=O)C=C1CC[C@@H]1[C@@H]2[C@@H](O)C[C@@]2(C)[C@H]1CC[C@]2(O)C(=O)CO [Hydrocortisone] | 0.656 ± 0.11
COc1ccc(OC)c(C(O)CNC(=O)CN)c1 (centres undefined) [Midodrine] | 0.885
COc1ccccc1OCC(O)COC(N)=O (centres undefined) [Methocarbamol] | 0.985
CCN(CC)CCOC(=O)C1(C2CCCCC2)CCCCC1 [Dicyclomine] | 0.288
CN(CCOc1ccc(NS(C)(=O)=O)cc1)CCc1ccc(NS(C)(=O)=O)cc1 [Dofetilide] | 0.728
Cc1cccc(Nc2ccncc2S(=O)(=O)NC(=O)NC(C)C)c1 [Torsemide] | 0.949
O=C1CN(/N=C/c2ccc([N+](=O)[O-])o2)C(=O)N1 [Nitrofurantoin] | 1.79

Structure (SMILES) | fiber score / MBP score
CC(Oc1c(Cl)cccc1Cl)C1=NCCN1 (centres undefined) [lofexidine] | 1.1
NCCc1ccc(O)c(O)c1 [Dopamine] | 1.06
CC(N/C(=N\C#N)Nc1ccncc1)C(C)(C)C (centres undefined) [Pinacidil] | 0.451
CN(C)c1ccc(O)c2c1C[C@H]1C[C@H]3[C@H](N(C)C)C(O)=C(C(N)=O)C(=O)[C@@]3(O)C(O)=C1C2=O [Minocycline] | 0.583
CCOC(=O)C1=C(C)NC(C)=C(C(=O)OC)C1c1cccc(Cl)c1Cl (centres undefined) [Felodipine] | 0.858
COc1ccc2cc(CCC(C)=O)ccc2c1 [Nabumetone] | 1.17
O=[N+]([O-])c1cccc2cn[nH]c12 [7-Nitroindazole] | 0.753
OCCN1C[C@H](O)[C@@H](O)[C@H](O)[C@H]1CO [Miglitol] | 0.788
CCCC(=O)O[C@]1(C(=O)COC(=O)CC)CC[C@H]2[C@@H]3CCC4=CC(=O)CC[C@]4(C)[C@H]3[C@@H](O)C[C@@]21C [Hydrocortisone buteprate] | 1.22
Cc1cccc(Nc2ccccc2C(=O)O)c1C [Mefenamic Acid] | 1.3
Cc1ccccc1C(OCCN(C)C)c1ccccc1 (centres undefined) [Orphenadrine] | 0.896 ± 0.071
CCCCC(=O)O[C@H]1CC[C@H]2[C@@H]3CCc4cc(O)ccc4[C@H]3CC[C@]12C [Estradiol valerate] | 1.04
CC1(C)S[C@@H]2[C@H](NC(=O)Cc3ccccc3)C(=O)N2[C@H]1C(=O)O [Penicillin G] | 1.19
CN1CCC(=C2c3ccccc3CC(=O)c3sccc32)CC1 [Ketotifen] | 0.58
O=C(CCNNC(=O)c1ccncc1)NCc1ccccc1 [Nialamide] | 0.524
NC12CC3CC(CC(C3)C1)C2 [Amantadine] | 0.883
Cc1onc(-c2c(Cl)cccc2Cl)c1C(=O)N[C@@H]1C(=O)N2[C@@H]1SC(C)(C)[C@@H]2C(=O)O [Dicloxacillin] | 0.655
Cc1cc(NS(=O)(=O)c2ccc(N)cc2)no1 [Sulfamethoxazole] | 0.803
COC(=O)C1=C(C)NC(C)=C(C(=O)OC2CCCN(Cc3ccccc3)C2)C1c1cccc([N+](=O)[O-])c1 (centres undefined) [Benidipine] | 0.892
